These results are taken from PubChem BioAssay (Tox21).

Values without a mark were called inactive. Active and inactive are the calls of the source. Unless noted, calls come from the whole dose curve; as a rule, active = well fitted curve in the direction sought with a large enough effect in the repeat runs; inconclusive = weak or mixed curves; inactive = flat fitted curve, though single readings scatter.

A short description of assay [1]: qHTS assay to test for compound auto fluorescence at 535 nm (green) in HEK293 cells (AID 720680). On the technique in general: qHTS replaces the single test concentration by a dilution series.
The nature of assay [2]: qHTS assay to test for compound auto fluorescence at 460 nm (blue) in HEK293 cell free culture (AID 720681). In outline: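 Test compounds were pinned into cell-free culture medium (DMEM with 10% FBS) and fluorescence was read directly at Ex/Em 405/460 nm. Signals were expressed as fluorescence equivalents of triamterene, with DMSO vehicle as control.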
A short description of assay [3]: qHTS assay to test for compound auto fluorescence at 535 nm (green) in HEK293 cell free culture (AID 720682). The gist of the method:
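Each library compound, or DMSO control, is added by pintool to medium alone, comprising DMEM and 10% FBS. Emission at 535 nm following 485 nm excitation is quantified against fluorescein.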

Assay [4] in a line: qHTS assay to test for compound auto fluorescence at 590 nm (red) in HEK293 cell free culture (AID 720683). The gist of the method: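 Tox21 10K library compounds were pinned into cell-free DMEM with 10% FBS and fluorescence was read at excitation 540 nm. Activity is expressed as Rose Bengal sodium equivalency.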
Assay [5] is described as follows: qHTS assay to test for compound auto fluorescence at 590 nm (red) in HepG2 cell free culture (AID 720684). In outline:
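Readout: intrinsic compound fluorescence at 590 nm emission after 540 nm excitation, scaled to Rose Bengal sodium. Matrix was cell-free MEM with 10% FBS; DMSO vehicle wells served as control.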

The nature of assay [6]: qHTS assay to test for compound auto fluorescence at 460 nm (blue) in HepG2 cell free culture (AID 720685). The gist of the method: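 Cell-free plates of MEM plus 10% FBS received 23 nL compound or DMSO vehicle; blue-channel (405/460 nm) intensity scored against triamterene as reference fluorophore.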
Assay [7] is described as follows: qHTS assay to test for compound auto fluorescence at 535 nm (green) in HepG2 cell free culture (AID 720686).
Assay [8] in a line: qHTS assay to test for compound auto fluorescence at 460 nm (blue) in HepG2 cells (AID 720687). In outline: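 Cells (2,000/well in MEM with 10% FBS) attached overnight at 37 C, then were exposed to compound or DMSO for 1 hr at 37 C, 5% CO2. Fluorescence read at Ex/Em 405/460 nm, expressed as triamterene-equivalent signal.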
Assay [9] has as its target Glucocorticoid receptor (Homo sapiens) (UniProt P04150). Kind of assay: qHTS assay to identify small molecule agonists of the glucocorticoid receptor (GR) signaling pathway (AID 720691; active = well fitted activation curve with a large enough effect in the signal ratio in the repeat runs, not every such curve was filed as active; inconclusive = weak or mixed curves, or effect the other way; inactive = no such curve, though single readings can be large or run the other way; the % refers to the signal ratio; note: potency is the fitted concentration of half-maximal effect). The gist of the method: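 Agonist-mode qHTS in HeLa cells stably expressing a glucocorticoid-response-element beta-lactamase reporter. Fluorescence intensity read with FRET substrate (2 h, room temperature) after 18 h compound treatment at 37 C.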

For assay [10] the target is unchanged. In words: qHTS assay to identify small molecule antagonists of the glucocorticoid receptor (GR) signaling pathway (AID 720692; active = well fitted inhibition curve with a large enough effect in the signal ratio in the repeat runs, not every such curve was filed as active; inconclusive = weak or mixed curves, or effect the other way; inactive = no such curve, though single readings can be large or run the other way; the % refers to the signal ratio; note: potency is the fitted concentration of half-maximal effect). The gist of the method:
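Inhibition of dexamethasone-driven (5 nM final) beta-lactamase expression was measured in GRE-reporter HeLa cells over 18 h at 37C. Fluorescence was read after 2 h with the B/G FRET substrate at room temperature.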
% is set by controls: 0 for no effect and ±100 for the full control effect.

Glucocorticoid receptor (Homo sapiens), sequence (P04150 whole entry, looked up): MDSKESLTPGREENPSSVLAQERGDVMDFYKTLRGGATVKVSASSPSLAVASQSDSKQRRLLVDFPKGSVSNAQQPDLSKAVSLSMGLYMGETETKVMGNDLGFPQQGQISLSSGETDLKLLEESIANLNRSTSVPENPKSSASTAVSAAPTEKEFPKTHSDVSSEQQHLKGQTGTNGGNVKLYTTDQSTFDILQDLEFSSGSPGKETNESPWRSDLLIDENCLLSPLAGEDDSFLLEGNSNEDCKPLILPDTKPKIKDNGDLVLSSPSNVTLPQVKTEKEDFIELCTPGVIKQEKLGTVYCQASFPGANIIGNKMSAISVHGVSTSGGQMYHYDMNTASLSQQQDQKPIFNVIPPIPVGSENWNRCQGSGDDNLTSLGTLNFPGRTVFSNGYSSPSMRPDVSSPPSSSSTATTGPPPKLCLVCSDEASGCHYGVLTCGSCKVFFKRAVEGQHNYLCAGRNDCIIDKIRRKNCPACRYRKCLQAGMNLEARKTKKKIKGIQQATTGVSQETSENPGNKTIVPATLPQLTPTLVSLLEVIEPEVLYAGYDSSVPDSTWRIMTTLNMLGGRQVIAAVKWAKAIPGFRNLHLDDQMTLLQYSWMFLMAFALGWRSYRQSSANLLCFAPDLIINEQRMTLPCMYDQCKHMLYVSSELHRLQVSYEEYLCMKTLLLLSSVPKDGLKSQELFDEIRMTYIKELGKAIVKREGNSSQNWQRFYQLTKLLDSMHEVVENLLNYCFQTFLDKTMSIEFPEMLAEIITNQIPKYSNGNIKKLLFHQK

As for `O=S(=O)(Cl)c1c(Cl)cccc1Cl`, the call in assay [1], in assay [3], in [4], in assay [5] and in assay [7] was inactive. For the same compound, the Potency entry in assay [2], in assay [6], in [8], in assay [9] and in assay [10] was “inactive” each time.
Take `Cc1ccc(N(CC2=NCCN2)c2cccc(O)c2)cc1`: the call in assay [1], in [3], in [4], in assay [5] and in assay [7] was inactive. The Potency result in assay [2], in assay [6], in [8], in assay [9] and in assay [10] was “inactive” each time.
As to `CCc1ccc(C)cc1`, the result in assay [1], in [3], in assay [4], in assay [5] and in assay [7] was inactive. For the same compound, the Potency entry in [2], in assay [6], in [8], in [9] and in [10] was “inactive” in each case.
Consider `CC(=O)OCC(=O)[C@@]1(OC(C)=O)[C@@H](C)C[C@H]2[C@@H]3C[C@H](F)C4=CC(=O)C=C[C@]4(C)[C@@]3(F)[C@@H](O)C[C@@]21C`, for which the call in [1], in [3], in assay [4] and in [7] was inactive. Further, the Potency result in assay [2], in assay [6] and in [8] was “inactive” throughout. Moreover, the Potency in assay [9] was 0.0379 µM [inconclusive] (active).
For `O=C1c2ccccc2C(=O)c2c(O)ccc(O)c21`, the outcome in assay [1], in [3], in assay [4] and in assay [7] was inactive. The Potency result in assay [2], in [6], in [8] and in [9] was “inactive” in each case.
As for `O=S(=O)(O)CO`, the result in assay [1], in assay [3], in [4], in assay [5] and in assay [7] was inactive. The Potency result in [2], in [6], in assay [8], in [9] and in assay [10] was “inactive” each time.
For `CC[C@H]1OC(=O)[C@H](C)[C@@H](O[C@H]2C[C@@](C)(OC)[C@@H](O)[C@H](C)O2)[C@H](C)[C@@H](O[C@@H]2O[C@H](C)C[C@H](N(C)C)[C@H]2O)[C@](C)(O)C[C@@H](C)C(=O)[C@H](C)[C@@H](O)[C@]1(C)O`, the outcome in assay [1], in [3], in assay [4] and in [7] was inactive. For the same compound, the Potency result in assay [2], in assay [6] and in assay [8] was “inactive” each time.
Turning to `CC[C@@H](CO)NCCN[C@@H](CC)CO`, the fluorescence, % of fluorescein in assay [1] is -0.0101% [at 18.6 µM]. Also, the fluorescence, % of fluorescent control in assay [2] was 0.0181% [at 18.6 µM]; in assay [4] it was 0.0179% [at 18.6 µM]; in assay [6], 0.0488% [at 18.6 µM]; in assay [8], -0.0204% [at 18.6 µM]. In [3], the activity change is 0.014% [at 18.6 µM]. Besides, the fluorescence, % of fluorescein control in assay [7] was 0.0013% [at 18.6 µM].
As for `O=C1NC(=O)c2cccc3cccc1c23`, the call in assay [1], in [3], in assay [4], in assay [5] and in assay [7] was inactive. In addition, the Potency result in assay [2], in assay [6], in assay [8], in assay [9] and in assay [10] was “inactive” in each case.
As to `CCCCCCC(O)CCCCCCCCCCC(=O)OC` (configuration not stated), the outcome in [1], in [3], in assay [4] and in [7] was inactive. For the same compound, the Potency result in assay [2], in assay [6], in assay [8] and in assay [9] was “inactive” throughout.
For the compound `CCCCCCCCCCCSCC(=O)O`, the result in assay [1], in assay [3], in [4] and in assay [7] was inactive. Further, the Potency result in assay [2], in assay [6] and in assay [8] was “inactive” each time.
In the case of `O=C(O)CCC(=O)c1ccc(-c2ccccc2)cc1`, the fluorescence, % of fluorescein in assay [1] was -0.008% [at 18.6 µM]. In addition, the fluorescence, % of fluorescent control was 0.0648% [at 18.6 µM] in assay [2], 0.387% [at 18.6 µM] in assay [4], -0.0525% [at 18.6 µM] in assay [6] and -0.0799% [at 18.6 µM] in assay [8]. For the same compound, the activity change in [3] was 0.0155% [at 18.6 µM]. In addition, the fluorescence, % of Rose Bengal in assay [5] was -0.0571% [at 18.6 µM]. Further, the fluorescence, % of fluorescein control in assay [7] is -0.127% [at 18.6 µM]. Besides, the Potency result in [9] and in [10] was “inactive” throughout.
With `O=c1[nH][nH]c(=O)c2cc([N+](=O)[O-])ccc12`, the result in assay [1], in assay [3], in assay [4], in assay [5] and in [7] was inactive. Further, the Potency entry in assay [2], in assay [6], in assay [8], in [9] and in assay [10] was “inactive” throughout.
As for `CN(C)CC/C=C1\c2ccccc2Sc2ccc(Cl)cc21`, the result in [1], in assay [3], in assay [4], in [5] and in assay [7] was inactive. The Potency entry in assay [2], in [6], in assay [8], in assay [9] and in [10] was “inactive” in each case.
Turning to `CC(=O)c1ccc[nH]1`, the call in assay [1], in assay [3], in [4] and in [7] was inactive. Moreover, the Potency result in assay [2], in assay [6], in [8], in [9] and in [10] was “inactive” each time.
Regarding `COc1cc(NC(C)CCCN)c2ncccc2c1` (configuration not stated), in [1], the fluorescence, % of fluorescein was -0.0105% [at 18.6 µM]. Moreover, the fluorescence, % of fluorescent control is 1.01% [at 18.6 µM] in assay [2], -0.109% [at 18.6 µM] in assay [4], 0.907% [at 18.6 µM] in assay [6] and 0.746% [at 18.6 µM] in [8]. For the same compound, the activity change in assay [3] is 0.0005% [at 18.6 µM]. Further, the fluorescence, % of fluorescein control in [7] is -0.0264% [at 18.6 µM].
For the compound `CN=C(N)NC(=O)Nc1c(C)cccc1C`, the result in assay [1], in assay [3], in [4], in assay [5] and in assay [7] was inactive. Besides, the Potency result in [2], in assay [6], in assay [8], in assay [9] and in assay [10] was “inactive” each time.
On to `COc1ccc(C)cc1`, for which the compound was classed as inactive in assay [1], in [3], in assay [4] and in assay [7]. For the same compound, the Potency entry in assay [2], in [6], in assay [8] and in assay [9] was “inactive” in each case.
Take `O[C@@H](CNC[C@H](O)[C@H]1CCc2cc(F)ccc2O1)[C@@H]1CCc2cc(F)ccc2O1`: the outcome in [1], in assay [3], in assay [4], in assay [5] and in [7] was inactive. Besides, the Potency result in [2], in assay [6] and in [8] was “inactive” throughout. In addition, the Potency in [10] was 23.9 µM (active).
As for `CC(C)C(O)C(C)(C)CO` (configuration not stated), the compound was classed as inactive in assay [1], in assay [3], in assay [4], in [5] and in assay [7]. The Potency result in [2], in assay [6], in assay [8], in assay [9] and in assay [10] was “inactive” in each case.
Consider `c1ccc(CNc2ncnc3c2ncn3C2CCCCO2)cc1` (configuration not stated), for which the call in assay [1], in [3], in assay [4] and in assay [7] was inactive. The Potency result in assay [2], in assay [6], in assay [8], in assay [9] and in assay [10] was “inactive” each time.
As for `COC(CC(C)CCCC(C)(C)O)OC` (configuration not stated), the result in [1], in assay [3], in assay [4], in assay [5] and in [7] was inactive. Besides, the Potency result in [2], in [6], in assay [8], in assay [9] and in [10] was “inactive” in each case.
For the compound `C[C@H](CS)C(=O)N1CCC[C@H]1C(=O)O`, the result in [1], in assay [3], in assay [4], in assay [5] and in [7] was inactive. Further, the Potency result in assay [2], in assay [6], in assay [8], in assay [9] and in [10] was “inactive” each time.
Turning to `CCCCCCCCCCCCCCCC(=O)OCC`, the call in [1], in [3], in assay [4], in [5] and in assay [7] was inactive. Moreover, the Potency result in assay [2], in assay [6], in assay [8], in assay [9] and in [10] was “inactive” in each case.
